# Assay results taken from PubChem BioAssay (NCATS).
# Records with an inconclusive call do not appear. Unmarked numbers belong to inactive results. Calls come from the whole dose curve; as a rule, active = well fitted curve in the direction sought with a large enough effect; inconclusive = small, poorly fitted or top-dose-only effect, or another doubt; inactive = no such curve, though single readings can be large; an effect the other way counts as inactive or inconclusive.
# Target: Protein phosphatase 1D (Homo sapiens) (UniProt O15297)
# Sequence (O15297 whole entry, looked up): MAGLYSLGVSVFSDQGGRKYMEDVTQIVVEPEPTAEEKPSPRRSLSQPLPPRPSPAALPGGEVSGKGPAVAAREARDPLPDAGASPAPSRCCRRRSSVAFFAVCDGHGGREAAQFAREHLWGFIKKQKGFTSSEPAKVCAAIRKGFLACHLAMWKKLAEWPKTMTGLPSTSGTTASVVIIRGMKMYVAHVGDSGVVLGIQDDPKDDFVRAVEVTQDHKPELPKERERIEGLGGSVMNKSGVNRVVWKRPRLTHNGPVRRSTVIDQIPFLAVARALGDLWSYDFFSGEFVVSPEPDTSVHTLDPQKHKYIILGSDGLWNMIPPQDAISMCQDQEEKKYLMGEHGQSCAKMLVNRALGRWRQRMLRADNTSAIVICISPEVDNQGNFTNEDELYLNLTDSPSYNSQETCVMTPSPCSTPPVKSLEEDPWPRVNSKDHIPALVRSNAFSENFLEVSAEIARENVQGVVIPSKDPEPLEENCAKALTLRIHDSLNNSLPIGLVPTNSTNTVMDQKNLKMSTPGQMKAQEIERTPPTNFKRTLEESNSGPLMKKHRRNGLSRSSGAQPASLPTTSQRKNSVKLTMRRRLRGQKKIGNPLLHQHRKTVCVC
# Assay: Rhodamine-PBP qHTS Assay for Modulators of WT P53-Induced Phosphatase 1 (WIP1) (AID 1347425); note: % of control where 0% means no effect
# Settings: recombinant WIP1, Rhodamine-PBP phosphate fluorescence, real-time; series mostly up to 57.5 µM; activity change, negative = inhibition: at the top concentration
# Outline: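 5 nM WIP1 + 10 uM Rh-PBP, 50 mM Tris pH 7.5, 30 mM MgCl2, 1 mM TCEP, 0.1 mM EGTA, BSA; cpds pinned, 1 hr RT; + 10 uM phosphopeptide; fluorescence 1-min reads x 11 min; delta = f1 - f0.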
row,SMILES,"activity change, negative = inhibition"
1,Cc1ccc(-n2nc(C(C)(C)C)cc2NC(=O)Nc2ccc(OCCN3CCOCC3)c3ccccc23)cc1,-17.1%
2,CNC(=O)c1ccccc1Sc1ccc2c(/C=C/c3ccccn3)n[nH]c2c1,88.5%
3,CC(c1cc2ccccc2s1)N(O)C(N)=O (configuration not stated),-9.81%

# Tested on: not listed separately
# Assay: Primary qHTS for inhibitors of La Crosse Virus (LACV) - induced cell death in SH-SY5Y cells (AID 1508616);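 note: top concentration of the series differs between compounds; 0% = infected DMSO wells and 100% = uninfected DMSO wells; higher means more rescue of cells from virus-induced death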
# Settings: SH-SY5Y LACV cytopathicity rescue, ATP luminescence, 6 d; series mostly up to 4.29 µM; activity change: at the top concentration
# Outline: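 Protection against LACV-induced cell death is scored in SH-SY5Y cells exposed to compounds and virus (0.01 MOI) for 6 days. Data normalized to virus-infected DMSO wells and virus-free DMSO wells.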
row,SMILES,activity change
1,Cc1c(C)c2c(c(C)c1O)CCC(C)(COc1ccc(CC3SC(=O)NC3=O)cc1)O2 (configuration not stated),6.95%
2,Cc1ccc(-n2nc(C(C)(C)C)cc2NC(=O)Nc2ccc(OCCN3CCOCC3)c3ccccc23)cc1,22.3%
3,Nc1ncnc2nc(-c3ccc(N4CCOCC4)nc3)cc(-c3cccc(Br)c3)c12,-17.3% [at 9.63 µM]
4,CC(c1cc2ccccc2s1)N(O)C(N)=O (configuration not stated),-0.645%
